Measurements as given in PubChem BioAssay (Tox21).
Inconclusive results are not listed. Active and inactive are the calls of the source. Unless noted, calls come from the whole dose curve; as a rule, active = well fitted curve in the direction sought with a large enough effect in the repeat runs; inconclusive = weak or mixed curves; inactive = no such curve, though single readings can be large; an effect the other way counts as inactive or inconclusive.

What was measured:
[1] = molecular target: Thyrotropin receptor (Homo sapiens) (UniProt P16473); assay: qHTS assay to identify small molecule agonists of the thyroid stimulating hormone receptor (TSHR) signaling pathway (AID 1224843; calls by dose curve; note: nearly all actives have a fitted effect of over 45% in size)
How it was run: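 TSHR-expressing HEK293 cells (800 per well) were exposed to compounds for 30 min at room temperature. cAMP was then detected by HTRF competition with cAMP-d2 and anti-cAMP cryptate, read after 1 h at room temperature. Fifteen concentrations, triplicate.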

[2] = qHTS assay to identify small molecule agonists of the hypoxia (HIF-1) signaling pathway - cell viability counter screen (AID 1224844; calls by dose curve; note: nearly all actives have a fitted effect of over 50% in size)
How it was run: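 HRE-bla ME-180 cells in medium with 0.5% dialyzed FBS were preincubated 5 hrs at 37C, exposed to compounds for 17 hrs, then viability was read as CellTiter-Glo luminescence after 30 min at room temperature, in the reporter wells.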

[3] = qHTS assay to identify small molecule agonists of H2AX (AID 1224845; active = well fitted activation curve with a large enough effect in the signal ratio in the repeat runs, not every such curve was filed as active; the % refers to the signal ratio)
How it was run: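 Wild-type CHO-K1 cells plated overnight, then exposed 3 hr at 37C to compounds at 15 concentrations (0.76% DMSO). Lysed, then HTRF anti-pH2AX(S139)-cryptate/anti-H2AX-d2 detection after 24 hr at room temperature; emissions 665 and 620 nm.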

[4] = qHTS assay to identify small molecule agonists of the hypoxia (HIF-1) signaling pathway (AID 1224846; active = well fitted activation curve with a large enough effect in the signal ratio in the repeat runs, not every such curve was filed as active; the % refers to the signal ratio)
How it was run: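 HRE-bla ME-180 cells (beta-lactamase reporter under hypoxia response element) were plated at 2,000 cells/well in medium with 0.5% dialyzed FBS, rested 5 hrs, then given compounds in DMSO for 17 hrs at 37C, 5% CO2. Reporter induction was read with CCF4-AM FRET substrate.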

[5] = qHTS assay to identify small molecule agonists of H2AX - cell viability counter screen (AID 1224847; calls by dose curve; note: top concentration of the series differs between compounds; nearly all actives have a fitted effect of over 30% in size)
How it was run: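 After overnight plating of 1000 CHO-K1 cells per well, a 15-concentration compound series was applied for 3 hr at 37C. Luminescence from CellTiter-Glo, read following 30 min at room temperature, reflected cell viability.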

[6] = qHTS RealTime-Glo MT Cell Viability Assay in HepG2 cells - 24 hour (AID 1224867); note: nearly all actives have a fitted effect of over 50% in size
How it was run: (§1)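 Tox21 10K library screened in qHTS format on HepG2 cells carrying RealTime-Glo reagents. Compounds were added after a 5 h preincubation, and the luminescent signal from continuous culture was measured repeatedly during 40 h treatment.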

[7] = qHTS RealTime-Glo MT Cell Viability Assay in HEK293 cells - 32 hour (AID 1224868); note: top concentration of the series differs between compounds; nearly all actives have a fitted effect of over 50% in size
How it was run: (§2)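 Luminescence generated by NanoLuc from substrate produced by living HEK293 cells served as the viability signal. Each value reflects the reading at its stated time point during continuous 40 h compound exposure at 37 C.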

[8] = A CellTox Green Cytotoxicity Assay to monitor cytotoxicity in HEK293 cells - 0 hour (AID 1224869); note: nearly all actives have a fitted effect of over 50% in size
How it was run: (§3)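 HEK293 cells premixed with CellTox Green dye were seeded at 600 cells/well and left 5 h at 37 C/5% CO2 before pin transfer of 23 nL compound in DMSO. Fluorescence from dye bound to dead-cell DNA was read during 40 h treatment.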

[9] = qHTS RealTime-Glo MT Cell Viability Assay in HepG2 cells - 40 hour (AID 1224870); note: nearly all actives have a fitted effect of over 50% in size; note: potency is the fitted concentration of half-maximal effect
How it was run: (§4)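 HepG2 cells mixed with RealTime-Glo MT reagents (NanoLuc plus cell-permeant prosubstrate) were seeded at 600 cells/well, incubated 5 h at 37 C/5% CO2, then pinned with compounds in DMSO; nonlytic luminescence tracked viability during 40 h treatment.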

[10] = A CellTox Green Cytotoxicity Assay to monitor cytotoxicity in HEK293 cells - 40 hour (AID 1224871); note: nearly all actives have a fitted effect of over 45% in size
How it was run: as §3

[11] = qHTS RealTime-Glo MT Cell Viability Assay in HEK293 cells - 16 hour (AID 1224872)
How it was run: as §2

[12] = qHTS RealTime-Glo MT Cell Viability Assay in HepG2 cells - 8 hour (AID 1224873); note: nearly all actives have a fitted effect of over 55% in size
How it was run: as §4

[13] = qHTS RealTime-Glo MT Cell Viability Assay in HEK293 cells - 40 hour (AID 1224874); conditions: RealTime-Glo luminescence; max response: active compounds read low; note: nearly all actives have a fitted effect of over 50% in size
How it was run: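 HEK293 cells mixed with RealTime-Glo reagents (NanoLuc plus cell-permeant prosubstrate) at 600 cells/well, preincubated 5 h at 37 C/5% CO2, then given 23 nL compound in DMSO. Nonlytic luminescence from viable cells was read at 0, 8, 16, 24, 32 and 40 h.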

[14] = A CellTox Green Cytotoxicity Assay to monitor cytotoxicity in HEK293 cells - 24 hour (AID 1224875); note: series mostly up to about 77 µM; nearly all actives have a fitted effect of over 45% in size
How it was run: as §3

[15] = A CellTox Green Cytotoxicity Assay to monitor cytotoxicity in HepG2 cells - 16 hour (AID 1224876); note: nearly all actives have a fitted effect of over 45% in size
How it was run: (§5)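 HepG2 cells were seeded together with the CellTox Green dye at 600 cells/well, left 5 h at 37 C/5% CO2, then given compounds in DMSO. Fluorescence from dye bound to dead-cell DNA was read repeatedly over 40 h of treatment at 37 C.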

[16] = qHTS RealTime-Glo MT Cell Viability Assay in HepG2 cells - 32 hour (AID 1224877); note: nearly all actives have a fitted effect of over 55% in size
How it was run: as §1

[17] = A CellTox Green Cytotoxicity Assay to monitor cytotoxicity in HepG2 cells - 24 hour (AID 1224878); note: nearly all actives have a fitted effect of over 45% in size
How it was run: as §5

[18] = A CellTox Green Cytotoxicity Assay to monitor cytotoxicity in HepG2 cells - 40 hour (AID 1224879); note: nearly all actives have a fitted effect of over 40% in size
How it was run: as §5
% is set by controls: 0 for no effect and ±100 for the full control effect.

Thyrotropin receptor (Homo sapiens), sequence (P16473 whole entry, looked up): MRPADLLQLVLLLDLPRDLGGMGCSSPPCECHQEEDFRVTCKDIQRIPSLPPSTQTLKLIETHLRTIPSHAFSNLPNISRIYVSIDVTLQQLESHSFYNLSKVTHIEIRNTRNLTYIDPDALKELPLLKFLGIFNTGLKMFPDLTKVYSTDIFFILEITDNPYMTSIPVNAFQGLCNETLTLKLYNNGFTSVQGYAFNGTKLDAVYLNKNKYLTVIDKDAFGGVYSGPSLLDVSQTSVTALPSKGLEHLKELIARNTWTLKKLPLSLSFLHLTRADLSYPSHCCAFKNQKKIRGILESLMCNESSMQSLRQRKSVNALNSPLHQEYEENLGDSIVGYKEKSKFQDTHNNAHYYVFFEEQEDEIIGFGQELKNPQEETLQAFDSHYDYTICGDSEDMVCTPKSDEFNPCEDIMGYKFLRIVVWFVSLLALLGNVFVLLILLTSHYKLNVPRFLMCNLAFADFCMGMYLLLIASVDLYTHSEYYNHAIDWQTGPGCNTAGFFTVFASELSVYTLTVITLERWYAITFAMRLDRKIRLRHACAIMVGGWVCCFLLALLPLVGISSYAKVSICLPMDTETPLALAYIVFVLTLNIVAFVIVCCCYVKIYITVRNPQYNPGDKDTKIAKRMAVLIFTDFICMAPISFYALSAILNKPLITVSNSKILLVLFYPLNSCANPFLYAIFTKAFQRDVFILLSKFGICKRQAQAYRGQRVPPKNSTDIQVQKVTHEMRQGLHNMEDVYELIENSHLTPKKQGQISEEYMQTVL

O=C(O)c1ccccc1-c1ccc(C(F)(F)F)cc1
inactive: outcome [1] | Potency [2] | outcome [3] | outcome [4] | Potency [5] | outcome [6] | Potency [7] | Potency [8] | Potency [9] | Potency [10] | Potency [11] | outcome [12] | max response [13] 7.22% | Potency [14] | Potency [15] | Potency [16] | Potency [17] | Potency [18]

O=C1OC(=O)c2cc([N+](=O)[O-])ccc21
inactive: outcome [1] | Potency [2] | outcome [3] | outcome [4] | Potency [5] | outcome [6] | Potency [8] | Potency [9] | Potency [10] | outcome [12] | max response [13] 13% | Potency [14] | Potency [15] | Potency [16] | Potency [17] | Potency [18]

CCCCCCCCCCCCCCCCCC(=O)OCCCCCCCCCCCCCC(C)C
inactive: outcome [1] | Potency [2] | outcome [3] | outcome [4] | Potency [5] | outcome [6] | Potency [10] | Potency [11] | outcome [12] | max response [13] 1.07% | Potency [14] | Potency [15] | Potency [16] | Potency [17] | Potency [18]

CCN(CC)S(=O)(=O)c1ccc(C(=O)O)cc1
inactive: outcome [1] | Potency [2] | outcome [3] | outcome [4] | Potency [5] | outcome [6] | Potency [8] | Potency [9] | Potency [15] | Potency [16] | Potency [17] | Potency [18]

CCCC(C)CO (stereo not drawn)
inactive: outcome [1] | Potency [2] | outcome [3] | outcome [4] | Potency [5] | outcome [6] | Potency [8] | Potency [9] | Potency [10] | outcome [12] | max response [13] 8.5% | Potency [14] | Potency [15] | Potency [16] | Potency [17] | Potency [18]

CCCCc1ccc(N)cc1
inactive: outcome [1] | Potency [2] | outcome [3] | outcome [4] | Potency [5] | outcome [6] | Potency [8] | Potency [9] | Potency [10] | Potency [11] | Potency [14] | Potency [15] | Potency [17] | Potency [18]

COCCOC(=O)CC#N
inactive: outcome [1] | Potency [2] | outcome [3] | outcome [4] | Potency [5] | outcome [6] | Potency [7] | Potency [8] | Potency [10] | outcome [12] | max response [13] 1.9% | Potency [14] | Potency [15] | Potency [16] | Potency [17] | Potency [18]

Cc1ccccc1C(=O)O
inactive: outcome [1] | Potency [2] | outcome [3] | outcome [4] | Potency [5] | outcome [6] | Potency [7] | Potency [9] | Potency [10] | Potency [11] | outcome [12] | max response [13] -0.805% | Potency [14] | Potency [15] | Potency [16]

C[N+](C)(C)CC[N+]1(C)Cc2c(Cl)c(Cl)c(Cl)c(Cl)c2C1
active: Potency [9] 23.9 µM
inactive: outcome [1] | Potency [2] | outcome [3] | outcome [4] | Potency [5] | Potency [7] | Potency [10] | Potency [11] | max response [13] 7.36% | Potency [14] | Potency [15] | Potency [17] | Potency [18]

CC/C=C\C#N
inactive: outcome [1] | Potency [2] | outcome [3] | outcome [4] | Potency [5] | outcome [6] | Potency [7] | Potency [10] | Potency [11] | outcome [12] | max response [13] 20.1% | Potency [15] | Potency [16] | Potency [17] | Potency [18]

OCC(CO)(CO)COCC(CO)(CO)CO
inactive: outcome [1] | Potency [2] | outcome [3] | outcome [4] | Potency [5] | outcome [6] | Potency [7] | Potency [8] | Potency [10] | outcome [12] | max response [13] 9.54% | Potency [15] | Potency [17] | Potency [18]

CC(C)CCCCCCN
inactive: outcome [1] | Potency [2] | outcome [3] | outcome [4] | outcome [6] | Potency [8] | Potency [10] | Potency [11] | outcome [12] | max response [13] -7.14% | Potency [14] | Potency [15] | Potency [16] | Potency [17] | Potency [18]

CC(C)[C@H](N)C(=O)OCCOCn1cnc2c(=O)[nH]c(N)nc21
inactive: outcome [1] | Potency [2] | outcome [3] | outcome [4] | Potency [5] | outcome [6] | Potency [7] | Potency [8] | Potency [10] | Potency [11] | outcome [12] | max response [13] 9.28% | Potency [14] | Potency [15] | Potency [16] | Potency [17] | Potency [18]

C=CCn1c(=O)n([C@@H]2O[C@H](CO)[C@@H](O)[C@H]2O)c2nc(N)[nH]c(=O)c21
inactive: outcome [1] | Potency [2] | outcome [3] | outcome [4] | Potency [5] | outcome [6] | Potency [7] | Potency [8] | Potency [10] | Potency [11] | max response [13] 3.44% | Potency [14] | Potency [15] | Potency [17] | Potency [18]

CC(=O)c1ccc(C)cc1
inactive: outcome [1] | Potency [2] | outcome [3] | outcome [4] | Potency [5] | outcome [6] | Potency [7] | Potency [9] | Potency [10] | Potency [11] | outcome [12] | max response [13] -0.83% | Potency [15] | Potency [16] | Potency [17] | Potency [18]

CC(C=O)Cc1ccc(C(C)C)cc1 (stereo not drawn)
inactive: outcome [1] | Potency [2] | outcome [3] | outcome [4] | Potency [5] | outcome [6] | Potency [7] | Potency [8] | Potency [9] | Potency [10] | Potency [11] | outcome [12] | max response [13] 18.5% | Potency [14] | Potency [15] | Potency [16] | Potency [17] | Potency [18]

NC(=S)Nc1cccc2ccccc12
inactive: activation [1] 1.3% [at 8.39 µM] | activity change, negative = cytotoxicity [2] -3.12% [at 6.97 µM] | activation (H2AX phosphorylation) [3] 4.19% [at 14 µM] | activation [4] 1.15% [at 7.01 µM] | activity change, negative = cytotoxicity [5] 1.9% [at 14 µM] | activity change, negative = cytotoxicity [6] 1.73% [at 6.97 µM] | activity change, negative = cytotoxic [7] 15.6% [at 6.97 µM] | cytotoxicity [8] 0.823% [at 6.97 µM] | activity change, negative = cytotoxic [9] -4.8% [at 6.97 µM] | cytotoxicity increase [10] 0.339% [at 6.97 µM] | viability change, negative = cytotoxic [12] 2.4% [at 6.97 µM] | max response [13] 16.5% | activity change [14] 0.127% [at 6.97 µM, active compounds read high] | cytotoxicity increase [15] 1.42% [at 6.97 µM] | activity change, negative = cytotoxic [16] -0.0723% [at 6.97 µM] | cytotoxicity [17] -1.06% [at 6.97 µM] | cytotoxicity increase [18] 2.43% [at 6.97 µM]
